These results are taken from PubChem BioAssay (Tox21).

Assay [1] in a line: A CellTox Green Cytotoxicity Assay to monitor cytotoxicity in HepG2 cells - 32 hour (AID 1224883). Note: nearly all actives have a fitted effect of over 50% in size. In a few lines: (§1)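 Real-time, homogeneous cytotoxicity readout: dead-cell DNA staining by CellTox Green in HepG2 monolayers, fluorescence measured at timed intervals up to 40 h of continuous compound exposure.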
Assay [2] in a line: A CellTox Green Cytotoxicity Assay to monitor cytotoxicity in HEK293 cells - 8 hour (AID 1224884). Note: nearly all actives have a fitted effect of over 35% in size. An outline of the steps:
(§2)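 Cytotoxicity was tracked continuously in HEK293 cells by a DNA-binding dye excluded from viable cells. Compounds were transferred in DMSO 5 h after seeding; fluorescence was recorded at intervals up to 40 h.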

Assay [3] is described as follows: qHTS RealTime-Glo MT Cell Viability Assay in HEK293 cells - 24 hour (AID 1224886). For activity change, negative = cytotoxicity: top concentration of the series differs between compounds. Note: nearly all actives have a fitted effect of over 50% in size. In a few lines:
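Assay medium contained NanoLuc luciferase plus cell-permeant prosubstrate, added with HEK293 cells at 600 cells/well. After 5 h at 37 C/5% CO2 compounds were added; plates stayed at 37 C for 40 h with serial luminescence reads.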
A general note: In qHTS, concentration-response curves come from the screen itself.

The nature of assay [4]: A CellTox Green Cytotoxicity Assay to monitor cytotoxicity in HEK293 cells - 16 hour (AID 1224888). Note: nearly all actives have a fitted effect of over 35% in size. In a few lines:
as §2

The nature of assay [5]: qHTS RealTime-Glo MT Cell Viability Assay in HepG2 cells - 0 hour (AID 1224889). Note: nearly all actives have a fitted effect of over 50% in size. An outline of the steps:
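qHTS, HepG2, 600 cells/well, RealTime-Glo (NanoLuc + prosubstrate) added with cells; 5 h preincubation; DMSO compound addition; 37 C; luminescence at 0/8/16/24/32/40 h.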

Assay [6] is described as follows: A CellTox Green Cytotoxicity Assay to monitor cytotoxicity in HepG2 cells - 8 hour (AID 1224890). Note: nearly all actives have a fitted effect of over 45% in size. An outline of the steps:
as §1

A short description of assay [7]: qHTS assay to identify small molecule antagonists of the estrogen receptor alpha (ER-alpha) signaling pathway using the BG1 cell line in the presence of 0.1 nM 17-beta-estradiol - cell viability counter screen (AID 1259241). Note: nearly all actives have a fitted effect of over 40% in size. In a few lines:
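VM7Luc4E2 cells (endogenous full-length ER-alpha, 4xERE-luciferase), cultured 5 days in charcoal-stripped serum, exposed to compounds with 0.1 nM 17beta-estradiol (final) for 22 hr at 37C. Viability read in same wells as live-cell protease fluorescence after 30 min.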

Assay [8] can be described thus: qHTS assay to identify small molecule antagonists of the androgen receptor (AR) signaling pathway using the MDA cell line in the presence of 0.5 nM R1881 - cell viability counter screen (AID 1259242). Note: nearly all actives have a fitted effect of over 45% in size. In a few lines:
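Cytotoxicity toward MDA-kb2 cells is measured by CellTiter-Fluor live-cell protease fluorescence after 16 hr compound exposure at 37C in the presence of 0.5 nM R1881 stimulator.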

Assay [9] is described as follows: qHTS RealTime-Glo MT Cell Viability Assay in HEK293 cells - 8 hour (AID 1224887). For activity change, negative = cytotoxicity: top concentration of the series differs between compounds. Note: nearly all actives have a fitted effect of over 50% in size. In a few lines:
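Nonlytic bioluminescent viability monitoring. HEK293 at 600 cells/well with reagent; 5 h settle; compound transfer by pintool; plates held at 37 C and read at set time points.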

Values joined by “and” are separate entries in the source; they are usually repeats but may differ in a detail not shown here. Identical values can stand only once. Results filed as inconclusive are left out. A number with no mark means an inactive call. Active and inactive are the calls of the source. Calls come from the whole dose curve; as a rule, active = well fitted curve in the direction sought with a large enough effect in the repeat runs; inconclusive = weak or mixed curves; inactive = no such curve, though single readings can be large; an effect the other way counts as inactive or inconclusive.
% is set by controls: 0 for no effect and ±100 for the full control effect; potency is the fitted concentration of half-maximal effect.

Take `CN(C)c1ccc(SC#N)cc1`: the Potency result in assay [1], in assay [2], in [3], in [4], in assay [5] and in [6] was “inactive” each time. Moreover, the Potency entry in [7] and in assay [8] was “inactive” each time.
Turning to `Nc1c2ccccc2nc2ccccc12`, the Potency in [1] was 12.1 µM (active) and 10.7 µM (active). Further, the Potency result in [2], in [4], in [5], in assay [6] and in [7] was “inactive” each time.
As to `Cc1cc(=O)oc2cc(N(C)C)ccc12`, the Potency entry in assay [1], in [2], in [9], in assay [4], in assay [5] and in [6] was “inactive” throughout.
As to `C[C@]12CCC(=O)C=C1CC[C@@H]1[C@@H]2[C@@H](O)C[C@@]2(C)[C@H]1CC[C@]2(O)C(=O)COC(=O)CCC(=O)O`, the Potency result in assay [1], in assay [2], in [3], in [9], in assay [4] and in [7] was “inactive” throughout. Also, the Potency result in assay [8] was “inactive”. Also, in assay [5], the Potency is 3.38 µM (active).
Consider `CCCCCCCCCCCCCCCCCC[N+](C)(C)Cc1ccccc1`, for which the Potency in [1] is 22.1 µM (active); in assay [2], 19.7 µM (active); in [9], 24.8 µM (active); in [4], 22.1 µM (active); in [6] it was 55.5 µM (active); in assay [8] it was 49 µM (active).
For `O=C(Oc1ccccc1)c1ccccc1C(=O)Oc1ccccc1`, the Potency entry in assay [1], in assay [2], in assay [9], in [4], in assay [6] and in [7] was “inactive” throughout.
Regarding `CN(C)[C@@H]1C(=O)C(C(N)=O)=C(O)[C@@]2(O)C(=O)C3=C(O)c4c(O)ccc(Cl)c4[C@@H](O)[C@H]3C[C@@H]12`, the Potency entry in assay [1], in [2], in assay [3], in [4], in assay [5] and in [6] was “inactive” throughout. The Potency entry in assay [7] and in [8] was “inactive” in each case.
In the case of `CC(C)c1ccc2c(c1)CC[C@H]1[C@](C)(CN)CCC[C@]21C`, the Potency in [1] was 12.3 µM (active); in [2], 38.9 µM (active); in assay [3], 12.3 µM (active); in [9], 21.9 µM (active); in assay [4], 24.5 µM (active); in assay [6] it was 43.6 µM (active). Further, in assay [7], the Potency entry is “inactive”.
Regarding `CCCCCCOC(=O)c1ccc(O)cc1`, the Potency is 43.7 µM (active) and 7.76 µM (active) in assay [1]; 43.7 µM (active) and 24.5 µM (active) in [3]. For the same compound, the Potency entry in [2], in assay [4], in assay [5], in assay [6], in assay [7] and in assay [8] was “inactive” each time.
As for `CCCCCCCCCCCC[N+](C)(C)CCCCCCCCCCCC`, the Potency was 7.76 µM (active) in assay [1]; 19.5 µM (active) in assay [2]; 6.92 µM (active) in [3]; 17.4 µM (active) in [9]; 17.4 µM (active) in [4]; 19.5 µM (active) in [6]. Also, the Potency in assay [7] is 54.5 µM (active).
On to `COc1ccc(-c2ccc3cc(C(=O)O)ccc3c2)cc1C12CC3CC(CC(C3)C1)C2`, for which the values for the Potency in assay [1] and in assay [3] were 21.3 µM (active) and 4.77 µM (active), respectively. In addition, the Potency entry in assay [2], in assay [4], in [5] and in assay [7] was “inactive” in each case.
`O=C(OC[C@H]1O[C@@H](OC(=O)c2cc(O)c(O)c(OC(=O)c3cc(O)c(O)c(O)c3)c2)[C@H](OC(=O)c2cc(O)c(O)c(OC(=O)c3cc(O)c(O)c(O)c3)c2)[C@@H](OC(=O)c2cc(O)c(O)c(OC(=O)c3cc(O)c(O)c(O)c3)c2)[C@@H]1OC(=O)c1cc(O)c(O)c(OC(=O)c2cc(O)c(O)c(O)c2)c1)c1cc(O)c(O)c(OC(=O)c2cc(O)c(O)c(O)c2)c1`: the cytotoxicity increase in assay [1] is -61.4% [at 15.8 µM]; in [2], -34.5% [at 15.8 µM]; in assay [6], -46.2% [at 15.8 µM]. The activity change, negative = cytotoxicity is -15.8% [at 15.8 µM] in [9] and -17.5% [at 15.8 µM] in assay [5]. Also, the activity change in assay [4] was -38.7% [at 15.8 µM, hits give high values]. Also, the viability change, negative = cytotoxic in [8] was -18.2% [at 19 µM].
`COc1ccc(CN2CCN(C(c3ccc(F)cc3)c3ccc(F)cc3)CC2)c(OC)c1OC`: the Potency in [1] was 10.7 µM (active); in assay [3] it was 9.52 µM (active); in [9], 19 µM (active). Further, the Potency entry in assay [2], in assay [4], in assay [5] and in assay [7] was “inactive” each time.
Regarding `COCCCC/C(=N\OCCN)c1ccc(C(F)(F)F)cc1`, in assay [1], the Potency is 26.8 µM (active). For the same compound, the Potency entry in [2], in assay [9], in assay [4], in assay [5], in assay [7] and in assay [8] was “inactive” each time.
On to `Cc1cccc(N(C)C(=S)Oc2ccc3c(c2)C2CCC3C2)c1` (stereo not drawn), for which the Potency entry in assay [1], in assay [2], in assay [9], in assay [4], in assay [5] and in assay [6] was “inactive” in each case. For the same compound, the Potency entry in [7] and in [8] was “inactive” in each case.
For `N=C1C=CC(=C(c2ccc(N)cc2)c2ccc(N)cc2)C=C1`, the Potency entry in assay [1], in assay [2], in assay [4] and in assay [5] was “inactive” in each case. In addition, the results for the Potency in assay [3], in assay [7] and in [8] were 3.47 µM (active), 30.6 µM (active) and 9.69 µM (active), respectively.
Take `CCCCCCC[N+](CC)(CC)CCCCc1ccc(Cl)cc1`: the Potency was 23.9 µM (active) in assay [1], 26.6 µM (active) in assay [7] and 6.68 µM (active) in assay [8]. For the same compound, the Potency entry in [2], in assay [4], in assay [5] and in assay [6] was “inactive” throughout.
On to `CCCCCCCCS(=O)C(C)Cc1ccc2c(c1)OCO2` (stereo not drawn), for which the Potency result in assay [1], in assay [2], in assay [4], in assay [5], in assay [6] and in assay [7] was “inactive” each time. For the same compound, the Potency entry in assay [8] was “inactive”.
As to `CCCCCCCC/C=C\CCCCCCCCOCCO`, the Potency in assay [1] is 63.7 µM (active); in [3] it was 3.19 µM (active); in assay [7], 63.1 µM (active); in assay [8], 20 µM (active). The Potency result in [2], in [4] and in [5] was “inactive” each time.
Regarding `CCOC(=O)O[C@]1(C(=O)OCCl)CC[C@H]2[C@@H]3CCC4=CC(=O)C=C[C@]4(C)[C@H]3[C@@H](O)C[C@@]21C`, the Potency entry in assay [1], in [2], in [9], in assay [4], in assay [7] and in [8] was “inactive” in each case. In addition, the Potency in assay [5] was 3.38 µM (active).
In the case of `CN1CCC(Nc2ncc3ncnc(Nc4ccc(F)c(Cl)c4)c3n2)CC1`, the Potency is 26.8 µM (active) in assay [1] and 9.52 µM (active) in [3]. In addition, the Potency entry in assay [2], in [4], in assay [5], in [6], in assay [7] and in assay [8] was “inactive” throughout.
